In general, inhibition refers to the relative decrease from the control value, in per cent.

The campaign covered roughly 1,800 compounds. About 860 (48%) were called active. So high a share suggests a set chosen from earlier hits. A selection follows. A number with no mark means an inactive call. No stated cut-off is given here; in the data, active means inhibition above about 17%; inactive means the rest.

Data on 61 compounds can be found in PubChem BioAssay AID493232 (The Scripps Research Institute Molecular Screening Center, 2011).

This experiment can be described thus: signal inhibition in parental CHO-K1 cells, counter-screen for OX1R antagonist project, cell-based, HTRF (AID 493232).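 Further: 0% = agonist challenge with vehicle and 100% = vehicle alone without agonist.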 Conditions: HTRF counterscreen, at 6.6 µM, stronger effect = higher value. Background: The purpose of a counterscreen is to sort out artefacts and off-target activity.
On to `Cc1ccc([C@@H]2CC=C(C(=O)O)[C@H](c3cccc(Cl)c3)N2S(=O)(=O)c2ccc(C)cc2)cc1`, for which the inhibition is 4.59%.
Turning to `COc1cccc(/C=N/NC(=O)c2[nH]nc3c2CCc2ccccc2-3)c1O`, the inhibition is -15.5%.
Regarding `CCOc1ccc(/C=C/C(=O)OCC(=O)c2ccccc2OC)cc1OC`, the inhibition was 7.57%.
`O=C(Nc1nnc(C2=COCCO2)o1)c1ccc([N+](=O)[O-])s1`: the inhibition was 52.2% (active).
As to `O=C(Nc1cccc2cccnc12)c1cccc(N2C(=O)CCC2=O)c1`, the inhibition was 8.23%.
`C=CCn1c(SCC(=O)Nc2nc3ccccc3s2)nnc1-c1ccccc1O`: the inhibition was -0.28%.
For `Cn1cnnc1Sc1ccc(S(C)(=O)=O)cc1[N+](=O)[O-]`, the inhibition is 50.5% (active).
With `COc1cccc(/C=N/Nc2cc(C)nc(-c3ccccc3O)n2)c1O` the figure was 15.3%.
Regarding `O=C(Cc1ccccc1)N1CCN(S(=O)(=O)c2ccc([N+](=O)[O-])cc2)CC1`, the inhibition is 28.9% (active).
As for `CC(=O)c1cccc(NC(=O)C2CCCN2S(=O)(=O)c2cccc3nsnc23)c1` (stereo unspecified), the inhibition was 33% (active).
Take `S=c1[nH]nc(-c2cc(-c3ccccc3)n[nH]2)n1/N=C/c1c2ccccc2cc2ccccc12`: the inhibition is 6.53%.
With `Nc1ccc2nc3c(=O)[nH]c(=S)[nH]c3nc2c1` the figure was 77% (active); with `CSCCC(NC(=O)c1cc([N+](=O)[O-])cc([N+](=O)[O-])c1)c1nc2ccccc2[nH]1` (stereo unspecified), 24.7% (active).
`COc1ccc(CCn2c(NCCCN3CCOCC3)nc3c2c(=O)[nH]c(=O)n3C)cc1`: the inhibition is -0.46%.
On to `Cc1c(/C=N\NC(=O)c2cc3ccccc3o2)c2ccccc2n1C`, for which the inhibition was 12.8%.
With `CC(=O)Nc1ccc(Nc2c([N+](=O)[O-])cc(S(C)(=O)=O)cc2[N+](=O)[O-])cc1` the figure was 71% (active).
With `COc1cccc(/C=C/c2ccc3ccccc3n2)c1OC(C)=O` the figure was 11.5%.
In the case of `CCOc1cc(/C=C(\C#N)c2nc(-c3cccs3)c(NC(C)=O)s2)ccc1O`, the inhibition was 2.21%.
As for `COCCNC(=O)Nc1ccc2nc(-c3ccco3)c(-c3ccco3)nc2c1`, the inhibition is 48.3% (active).
With `COc1ccc(CCNC(=O)/C(C#N)=C2\N=C(NC(=O)c3cccs3)c3ccccc32)cc1`, the inhibition was 24% (active).
Regarding `Cc1cc(=O)oc(C)c1C(=O)NCCN(C)Cc1ccccc1`, the inhibition was 4.29%.
With `Cc1ccc(Nc2nc(CSc3nnnn3-c3ccccc3)cc(=O)[nH]2)cc1` the figure was 1.23%.
Regarding `Cc1cccc(NC(=O)Nc2cccc(Oc3c(F)c(F)c(F)c(F)c3F)c2)c1`, the inhibition was 14.7%.
Turning to `O=C(N/N=C/c1sc(N2CCCCC2)nc1-c1cccs1)c1cccnc1`, the inhibition is 6.55%.
As for `CC(NC(=O)c1cccc2ccccc12)c1ccc2c(c1)CCCC2` (stereo unspecified), the inhibition is 9.37%.
Consider `CN(C(=O)CSc1nnc(-c2n[nH]c3ccccc23)o1)c1ccccc1`, for which the inhibition is -4.39%.
On to `Nc1[nH][nH]c(=O)c1N=Nc1ccc2c(c1)OCO2`, for which the inhibition is 52.9% (active).
In the case of `N#CC(=C1SC=CS1)c1nc(-c2ccccc2)cs1`, the inhibition was 14.8%.
Regarding `O=C(Nc1ccccc1Cl)/C(Cl)=C(\Cl)S(=O)c1ccccc1` (stereo unspecified), the inhibition is -27.6%.
`CCn1c(O)c(N=NC2=NC(=O)CS2)c2cc(C)ccc21`: the inhibition is 21.8% (active).
With `COc1cccc(C(=O)NC(=O)Nc2nc(C)cc(C(F)(F)F)n2)c1` the figure was 0.24%.
With `O=C(O)CCC(=O)Nc1nc2ccc([N+](=O)[O-])cc2s1`, the inhibition is 47.7% (active).
With `COC(=O)N/N=C/c1c[n+]([O-])c2ccccc2[n+]1[O-]`, the inhibition is 97.3% (active).
In the case of `Nc1nc(COC(=O)CCC(=O)c2ccc(Cl)cc2)nc(Nc2ccccc2)n1`, the inhibition is -0.94%.
Take `COc1ccc2[nH]c(=O)c(CNc3ccc(C)c(C)c3)cc2c1`: the inhibition was 33.7% (active).
Consider `CC(=O)N/N=C/c1cc2c(cc1[N+](=O)[O-])OCO2`, for which the inhibition is 60.3% (active).
Regarding `O=C(Oc1ccccc1C(=S)N1CCCCC1)c1cc([N+](=O)[O-])cc([N+](=O)[O-])c1`, the inhibition was 56.2% (active).
Turning to `N#C/C(=C1\CCCN1)c1nc(-c2ccccc2)cs1`, the inhibition was 10.3%.
For the compound `COc1cc(OC)c(NC(=O)c2ccc(Br)o2)cc1Cl`, the inhibition was 8.45%.
As for `c1ccc(-c2nc(NCc3ccco3)c3ccccc3n2)cc1`, the inhibition was 8.16%.
For `Cc1cccc(NS(=O)(=O)c2cccc(C(=O)NNC(=O)c3ccccc3O)c2)c1`, the inhibition was 4.72%.
As to `COc1cc(C(=S)N2CCOCC2)cc(OC)c1OC(=O)c1ccc([N+](=O)[O-])cc1[N+](=O)[O-]`, the inhibition was 8.29%.
In the case of `Cc1oc2c(c1C(=O)N1CCOCC1)C(=O)c1ccccc1C2=O`, the inhibition is 104% (active).
In the case of `CCOc1ccc(CCNC(=O)C(CC)n2nc(C)n3c(cc4sccc43)c2=O)cc1OCC` (stereo unspecified), the inhibition is 7.91%.
`CCn1c(SCC(=O)c2ccc3ccccc3c2)nnc1-c1cccs1`: the inhibition was 7.75%.
Regarding `O=C(Nc1ccc2sc3ccccc3c(=O)c2c1)c1ccccc1Cl`, the inhibition is -3.67%.
On to `COC(=O)CNC(=O)c1ccc2c(c1)S(=O)(=O)c1ccccc1C2=O`, for which the inhibition was 70.6% (active).
On to `O=C(c1ccncc1)c1ccc([N+](=O)[O-])cc1`, for which the inhibition was 68.8% (active).
`COc1ccc(S(=O)(=O)NC(C)c2ccccc2)cc1C(=O)N1CCCCC1` (stereo unspecified): the inhibition is -4.56%.
As to `Cc1ccc2c(c1)nnc1nnc(SCC(=O)O)n12`, the inhibition is 113% (active).
In the case of `C/C(N)=C(/C#N)C(=O)COC(=O)c1cc(-c2ccc(C)cc2)nc2ccccc12`, the inhibition is 6.3%.
Regarding `CC(C)(C)NC(=O)Cn1cnc2cc([N+](=O)[O-])ccc2c1=O`, the inhibition was 73.7% (active).
As to `O=C(/C=C/c1ccco1)Nc1cccc(-c2nc3ccccc3[nH]2)c1`, the inhibition is 20.4% (active).
Turning to `O=C(CN1C(=O)c2cccc3cccc(c23)C1=O)N1CCCCC1`, the inhibition is 50% (active).
Turning to `CCC(=O)N(C)C(c1ccccc1Cl)c1nnnn1-c1c(C)cccc1C` (stereo unspecified), the inhibition is 0.65%.
In the case of `CC(C)(C)NC(=O)CN(C(=O)c1csnn1)c1ccccc1-c1ccccc1`, the inhibition was 1.93%.
Turning to `O=C(OC1CCOC1=O)c1ccc(-c2nc3ccccc3s2)s1` (stereo unspecified), the inhibition was 28.1% (active).
Turning to `CC(C)CC[n+]1ccn(C2=C([O-])c3ccccc3C(=O)/C2=N\S(=O)(=O)c2ccccc2)c1`, the inhibition is 100% (active).
With `COc1ccccc1N1CC(C(=O)Nc2ccc(S(=O)(=O)N3CCOCC3)cc2)CC1=O` (stereo unspecified) the figure was 8.11%; with `COc1ccc2sc(-c3ccc(N(C)C)cc3)c(C#CCO)c2c1`, 14.2%; with `Cc1cc(C(=O)NC2CCCc3c2cnn3-c2cccc(C)c2C)c(C)o1` (stereo unspecified), 9.36%.
